Screens: PubChem BioAssay, several laboratories
Shown are actives, neighbours in structure and some others; about 2.7% of the full set was active somewhere.
Shn3 3UTR inh: Schnurri-3 reporter inhibition in Clone20 osteoblasts; Clone20 osteoblast Shn3 3'UTR firefly luciferase, 24 h; inhibition, % at 12.5 µM; 360,000 compounds, 0.52% hits; AID 588674;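 active = mean inhibition of at least 75% with every replicate also reaching 75%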;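 also: 0% = median of neutral control wells and 100% = pilot-screen positive control compound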
HIF-2a block: blocks HIF-2a reporter activity | 786-0 RCC cells HIF-2a reporter, luciferase luminescence, overnight | 360,000 compounds, 0.72% hits | inhibition, % at 18.8 µM | AID 624352;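 active = inhibition of the luminescence signal of 40% or more relative to plate controls, in a single-dose primary screen at 18.75 µM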
CF NFkB inh: cystic fibrosis NF-kB activation inhibition. KKLEB NF-kB-GFP reporter, PAF-induced, GFP fluorescence overnight. inhibition, % at 5 µM. 360,000 compounds, 0.86% hits. AID 588850;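 active = at least 50% inhibition at 5 µM, scaled per plate between neutral and stimulator controls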;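 also: PAF is a Pseudomonas aeruginosa culture filtrate used as stimulus; plate controls were PAF-stimulated DMSO wells for no effect and unstimulated DMSO wells for full effect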
MITF TRPM1 inh: inhibitors of MITF-driven TRPM1 promoter in melanoma cells; inhibition, % at 12.5 µM; 330,000 compounds, 0.83% hits; SK-MEL-5 TRPM1 promoter luciferase, 24 h;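 active = mean inhibition across replicates of 60% or more, whatever share of single replicates reaches that level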
Peg3 prom inh: Peg3 promoter activity inhibition | 360,000 compounds, 1.7% hits | AID 588405 | inhibition, % at 20 µM | HeLa PEG-Prom luciferase reporter, luminescence, overnight;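 active = inhibition of at least 50% at 20 µM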
KKLEB cytotox: CF airway cell cytotoxicity counter-screen. activity change (cytotoxicity), % at 5 µM. AID 602141. KKLEB CF airway cells viability, ATPlite luminescence, overnight; stronger effect = lower value; cells stimulated with P. aeruginosa culture filtrate. 360,000 compounds, 0.36% hits;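 active = corrected activity change at or below -50% at 5 µM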
* marks the source's active call; other numbers are inactive results.

`COc1ccc(CC(N)c2csc(NC(=O)Nc3ccccc3Cc3ccccc3)n2)cc1` (configuration not stated) gave Shn3 3UTR inh 48, HIF-2a block 4, CF NFkB inh 3, Peg3 prom inh 104* and KKLEB cytotox 3.
CCCCCC(=O)N/N=C(\C)c1ccccn1 was read as Shn3 3UTR inh 39, HIF-2a block -13, CF NFkB inh -11, MITF TRPM1 inh 16, Peg3 prom inh 9 and KKLEB cytotox 3.
Screening COc1ccc(CNCCC(c2ccc(OC)cc2)c2ccccc2OC)cc1 (configuration not stated) returned Shn3 3UTR inh 9, HIF-2a block 18, CF NFkB inh 1, MITF TRPM1 inh 20, Peg3 prom inh 19 and KKLEB cytotox 2.
`c1ccc(CNc2c3ccccc3nc3ccccc23)cc1` gave Shn3 3UTR inh 69, HIF-2a block 44*, CF NFkB inh -85, MITF TRPM1 inh 75*, Peg3 prom inh 97* and KKLEB cytotox -29.
Nc1ccn([C@@H]2O[C@H](CNCc3cc(Cl)ccc3OCc3ccc(Cl)cc3)[C@@H](O)[C@H]2O)c(=O)n1 was read as Shn3 3UTR inh 3, HIF-2a block -21, CF NFkB inh -10, Peg3 prom inh -29 and KKLEB cytotox 6.
`C=CCNc1nc(-c2ccccn2)nnc1-c1ccccc1` gave Shn3 3UTR inh 91*, HIF-2a block 7, CF NFkB inh 28, MITF TRPM1 inh 78*, Peg3 prom inh 35 and KKLEB cytotox -31.
Screening N#C/C(=C(/O)COC(=O)CSc1ccc(Cl)cc1)c1nc2ccccc2[nH]1 returned Shn3 3UTR inh 4, HIF-2a block 7, CF NFkB inh 3, MITF TRPM1 inh 2, Peg3 prom inh 75* and KKLEB cytotox -3.
For COCCN1C(=O)COc2ccccc2C1C(=O)NC1CCCCC1 (configuration not stated) the results were HIF-2a block 11.
For Cc1cc(N/N=C/c2ccc(O)cc2)nc(NS(=O)(=O)c2ccccc2)n1 the results were Shn3 3UTR inh -15, HIF-2a block 54*, CF NFkB inh -34, MITF TRPM1 inh -6, Peg3 prom inh 10 and KKLEB cytotox 20.
`CCN(CC)C(=O)[C@H]1C[C@H](CC(=O)NCCCN(C)C)C(=O)N2CCc3c([nH]c4ccc(Cl)cc34)[C@]12C` gave Shn3 3UTR inh -20, HIF-2a block -10, CF NFkB inh 4, MITF TRPM1 inh -16, Peg3 prom inh 9 and KKLEB cytotox -1.
`CCN(CC)S(=O)(=O)c1cc(OC)ccc1N=Nc1ccc(O)c2ncccc12` gave Shn3 3UTR inh 90*, HIF-2a block 11, CF NFkB inh 19, MITF TRPM1 inh 71*, Peg3 prom inh 42 and KKLEB cytotox -20.
`CC(C)NC(=O)N1Cc2cc(C(=O)NC3CCC3)nc(-c3cccc(-c4cncnc4)c3)c2[C@H]1CCO` gave HIF-2a block 7.
`CC(=O)c1ccc(Nc2nc(-c3sc(C)nc3C)cs2)cc1` gave Shn3 3UTR inh -4, HIF-2a block -71, CF NFkB inh -46, Peg3 prom inh 55* and KKLEB cytotox -14.
`O=C1C2C3C=CC(CO)(O3)C2C(=O)N1c1ccccc1-c1ccccc1` (configuration not stated) gave Shn3 3UTR inh 72, HIF-2a block 11, CF NFkB inh 76*, MITF TRPM1 inh 23, Peg3 prom inh 105* and KKLEB cytotox -31.
Cc1ccccc1C1CC(=O)Oc2cc(O)ccc21 (configuration not stated) was read as Shn3 3UTR inh -62, HIF-2a block 5, CF NFkB inh -11, MITF TRPM1 inh -6, Peg3 prom inh -6 and KKLEB cytotox 8.
Screening O=C(CCC1CCCN(C(=O)c2cc(F)ccc2F)C1)N1CCN(c2ccccn2)CC1 (configuration not stated) returned Shn3 3UTR inh -16, HIF-2a block 11, CF NFkB inh 1, Peg3 prom inh 13 and KKLEB cytotox -3.
`COc1ccc(S(=O)(=O)N2CCCCC2)cc1NC(=O)CN(C)C1CCCCC1` gave Shn3 3UTR inh 12, HIF-2a block 19, CF NFkB inh -9, MITF TRPM1 inh 16, Peg3 prom inh 23 and KKLEB cytotox -4.
`O=C(O)CSc1cc(NS(=O)(=O)c2cccc([N+](=O)[O-])c2)c2ccccc2c1O` gave Shn3 3UTR inh 57, HIF-2a block 15, CF NFkB inh 72*, MITF TRPM1 inh 76*, Peg3 prom inh 3 and KKLEB cytotox -7.
For Cn1c(CNc2cccc(Cl)c2)nnc1SCC(=O)OC1CCCCC1 the results were Shn3 3UTR inh 9, HIF-2a block 18, CF NFkB inh 4, MITF TRPM1 inh -1, Peg3 prom inh 14 and KKLEB cytotox -8.
For COc1cccc(C2=Cc3ccc(F)cc3C(CC(C)=O)N2c2ccc(-c3cncnc3)cc2)c1 (configuration not stated) the results were HIF-2a block 24.
Screening O=C1c2cc([N+](=O)[O-])ccc2-c2cc(Br)c(N=C(NO)C(F)(F)F)cc21 returned Shn3 3UTR inh -15, HIF-2a block -31, CF NFkB inh 29, MITF TRPM1 inh 17, Peg3 prom inh 97* and KKLEB cytotox -23.
For Cc1cc(C)nc(Nc2nc(C(N)Cc3ccc(F)cc3)cs2)n1 (configuration not stated) the results were Shn3 3UTR inh 29, HIF-2a block -6, CF NFkB inh -1, Peg3 prom inh -44 and KKLEB cytotox 2.
`CS(=O)(=O)c1ccc(-c2sc3ccccc3c2C(=O)N2CCN(c3ccc(F)cc3)CC2)cc1` gave Shn3 3UTR inh -63, HIF-2a block -297, CF NFkB inh -9, MITF TRPM1 inh -89, Peg3 prom inh -251 and KKLEB cytotox 15.
`CCN(CC)C(=O)CSc1nnc2nnc3cc(Cl)ccc3n12` gave Shn3 3UTR inh 11, HIF-2a block 12, CF NFkB inh 4, MITF TRPM1 inh 72*, Peg3 prom inh -8 and KKLEB cytotox -6.
Screening CCC(C)Nc1nc(N)c([N+](=O)[O-])c(Nc2ccccc2OC)n1 (configuration not stated) returned Shn3 3UTR inh 0, HIF-2a block 12, CF NFkB inh 36, MITF TRPM1 inh 0, Peg3 prom inh 60* and KKLEB cytotox -9.
CCCCCCC#Cc1ccc2c(c1)COc1c3ccccc3nn1-2 was read as Shn3 3UTR inh 90*, HIF-2a block -231, CF NFkB inh 6, MITF TRPM1 inh -7, Peg3 prom inh -246 and KKLEB cytotox -6.
`COc1ccc(-c2csc(NC(=O)c3ccccc3NS(=O)(=O)c3ccc(F)c(F)c3)n2)cc1` gave Shn3 3UTR inh 79, HIF-2a block 35, CF NFkB inh 55*, MITF TRPM1 inh 77*, Peg3 prom inh 47 and KKLEB cytotox -51*.
`CC(CC(=O)Nc1ccc2c(c1)c(=O)n(C)n2-c1ccccc1F)c1ccccc1` (configuration not stated) gave Shn3 3UTR inh 0, HIF-2a block 4, CF NFkB inh 22, Peg3 prom inh 14 and KKLEB cytotox 1.
